# Measurements: the supplement of paper PMC9254222
# Over roughly 1,100 compounds, “Wnt reporter firefly/Renilla luciferase ratio relative to plate median” has its median near 1.1; the highest 2% begin near 1.6. What follows is part of a selection rich in the highest values, with near analogues and random picks from the rest.
# Test system: HEK293T (UBE3A T485A transfected, BAR Wnt reporter)
# Assay: Wnt reporter firefly/Renilla luciferase ratio relative to plate median (fold (linear ratio)); higher = more Wnt/beta-catenin reporter activation
# Details: 24 h
# Outline: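 Each value averages four biological replicates in HEK293T cells grown at 4500 cells/well in DMEM with 10% FBS at 37°C and 5% CO2. The cells were transfected with a BAR firefly luciferase Wnt reporter, TK-Renilla and an expression plasmid, then four hours later robotically treated with the chemicals at 0.01–100 uM for 24 h. Dual-Glo luciferase signals were median-centred per plate, with the firefly/Renilla ratio reported as Wnt activity and raw Renilla as cell health.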
SMILES,Wnt reporter firefly/Renilla luciferase ratio (concentration: 0.01 uM),Wnt reporter firefly/Renilla luciferase ratio (concentration: 0.1 uM),Wnt reporter firefly/Renilla luciferase ratio (concentration: 1 uM),Wnt reporter firefly/Renilla luciferase ratio (concentration: 10 uM),Wnt reporter firefly/Renilla luciferase ratio (concentration: 100 uM)
"Cc1cc(C)cc(C)c1 [1,3,5-Trimethylbenzene]",,1.01,1.15,1.05,1.12
CCCCOC(=O)[C@@H](C)Oc1ccc(Oc2ccc(C#N)cc2F)cc1 [Cyhalofop-butyl],1.1,0.959,1.06,0.848,0.697
CCCCCCCCCc1ccc(O)cc1 [4-Nonylphenol],,0.995,0.971,1.16,0.953
CC(C)(C)c1ccc(O)cc1 [4-tert-Butylphenol],,0.97,1.1,0.863,1.21
CCOc1cc(Oc2ccc(C(F)(F)F)cc2Cl)ccc1[N+](=O)[O-] [Oxyfluorfen],1.01,1.05,0.917,1.07,0.292
"CCCCCCCCCc1ccc(O)cc1 [4-Nonylphenol, branched]",,1.17,1.09,0.969,1.71
Nc1ccc(Cl)cc1 [4-Chloroaniline],,1.15,1.08,0.914,0.367
CN(C)C(=S)SSC(=S)N(C)C [Thiram],1.62,1.39,1.06,1.24,
CCCCCOC(=O)c1ccccc1C(=O)OCCCCC [Dipentyl phthalate],,1.06,1.36,1.14,1.15
CN(C)C(=O)Nc1ccc(Cl)cc1 [Monuron],,0.888,0.901,1.09,1.04
CCC(C)n1c(=O)[nH]c(C)c(Br)c1=O (configuration not stated) [Bromacil],0.919,1,0.995,0.904,0.896
COS(C)(=O)=O [Methyl methanesulfonate],,0.999,0.797,1.14,1.24
C[C@]12C=CC3=C4CCC(=O)C=C4CC[C@H]3[C@@H]1CC[C@@H]2O [17beta-Trenbolone],,1.08,1.18,0.938,0.146
Nc1ccc2ccccc2c1 [2-Naphthylamine],,0.991,0.869,0.998,0.629
COC(=O)Nc1nc2ccccc2[nH]1 [Carbendazim],,1.09,1.16,0.661,0.13
N#CC(CCc1ccc(Cl)cc1)(Cn1cncn1)c1ccccc1 (configuration not stated) [Fenbuconazole],1.07,1.01,1.03,0.614,0.347
CCC(=NOC/C=C/Cl)C1=C(O)CC(C2CCOCC2)CC1=O (configuration not stated) [Tepraloxydim],0.655,0.79,1.12,1.08,1.18
COc1nn(CSP(=S)(OC)OC)c(=O)s1 [Methidathion],1.41,1.74,1.33,1.56,0.818
CCCCCCCCn1sccc1=O [Octhilinone],,1.02,1.15,1.07,
Cc1ccc([N+](=O)[O-])cc1 [4-Nitrotoluene],,0.766,0.567,0.741,0.771
CCCCOC(=O)c1ccccc1C(=O)O [Monobutyl phthalate],1.07,1.12,2.24,1.14,1.75
CC(C)(C)c1ccccc1O [2-tert-Butylphenol],,1.53,1.54,1.25,0.813

SMILES,Wnt reporter firefly/Renilla luciferase ratio (concentration: 0.01 uM),Wnt reporter firefly/Renilla luciferase ratio (concentration: 0.1 uM),Wnt reporter firefly/Renilla luciferase ratio (concentration: 1 uM),Wnt reporter firefly/Renilla luciferase ratio (concentration: 10 uM),Wnt reporter firefly/Renilla luciferase ratio (concentration: 100 uM)
"Oc1ccc(Cl)cc1Cl [2,4-Dichlorophenol]",,1.06,1.15,1.36,1.47
CNC(=O)Oc1cccc2c1OC(C)(C)O2 [Bendiocarb],1.3,1.17,1.01,0.983,1.38
N#Cc1cc(Br)c(O)c(Br)c1 [Bromoxynil],0.815,0.882,0.923,0.998,0.286
C=CCOC(=O)c1ccccc1C(=O)OCC=C [Diallyl phthalate],,1.17,1.04,1.22,1.09
CC(C)C1(C)N=C(c2ncccc2C(=O)O)NC1=O (configuration not stated) [Imazapyr],1.14,1.29,1.04,1.09,1.24
COc1cc(OC)nc(NC(=O)[N-]S(=O)(=O)c2ncccc2OCC(F)(F)F)n1.[Na+] [Trifloxysulfuron-sodium],1.06,1.02,1.23,1.22,1.52
CN(C)C(=S)[S-].[Na+] [Sodium dimethyldithiocarbamate],,1.22,0.816,0.751,0.926
c1ccc(OP(Oc2ccccc2)Oc2ccccc2)cc1 [Triphenyl phosphite],,0.971,1.06,1,1.26
N#Cc1c[nH]cc1-c1cccc2c1OC(F)(F)O2 [Fludioxonil],0.759,0.842,0.847,1.04,0.858
ClC1(Cl)C2(Cl)C3(Cl)C4(Cl)C(Cl)(Cl)C5(Cl)C3(Cl)C1(Cl)C5(Cl)C24Cl (configuration not stated) [Mirex],,1.02,1.05,0.921,1.28
CCN(CC)C(=O)SCc1ccc(Cl)cc1 [Thiobencarb],0.948,1.27,1.52,1.02,1.54
CCOP(=S)(OCC)SCSC(C)(C)C [Terbufos],,1.28,1.01,1.16,1.27
O=C(O)C1C(C(=O)O)C2(Cl)C(Cl)=C(Cl)C1(Cl)C2(Cl)Cl (configuration not stated) [Chlorendic acid],,0.978,1.1,0.935,1.03
"CC(C)(C)CC(C)(C)c1ccc(O)cc1 [4-(1,1,3,3-Tetramethylbutyl)phenol]",,1.03,0.968,1.15,0.935
COP(=O)(OC)OC=C(Cl)Cl [Dichlorvos],1.2,1.67,1.4,1.34,1.21
CCOC(=O)C(C)OC(=O)c1cc(Oc2ccc(C(F)(F)F)cc2Cl)ccc1[N+](=O)[O-] (configuration not stated) [Lactofen],1.04,1.3,1.14,1.16,0.261
N#CSCSC#N [Methylene bis(thiocyanate)],0.967,0.976,1.05,1.31,
CC(Oc1ccc(Cl)cc1Cl)C(=O)O (configuration not stated) [Dichlorprop],1.16,1.21,1.22,1.24,1.32
Nc1cc2c3c(c1)C(c1ccccc1)=N[C@@H](NC(=O)c1cccnc1)C(=O)N3CC2,,1.19,0.977,1.24,0.802
CCC(C)(c1ccc(O)cc1)c1ccc(O)cc1 [Bisphenol B],,1.11,0.969,0.999,0.0398
COC(=CC(N)=O)C(C)C(C=Cc1csc(-c2csc(C(C)C=CC=CC(C)C)n2)n1)OC (configuration not stated) [Myxothiazol],1.41,0.921,0.539,0.492,
CCCCCCCCOC(=O)c1ccccc1C(=O)OCCCCCCCC [Dioctyl phthalate],,1.21,1.11,1.04,1.25

SMILES,Wnt reporter firefly/Renilla luciferase ratio (concentration: 0.01 uM),Wnt reporter firefly/Renilla luciferase ratio (concentration: 0.1 uM),Wnt reporter firefly/Renilla luciferase ratio (concentration: 1 uM),Wnt reporter firefly/Renilla luciferase ratio (concentration: 10 uM),Wnt reporter firefly/Renilla luciferase ratio (concentration: 100 uM)
CCNc1nc(Cl)nc(NC(C)(C)C#N)n1 [Cyanazine],0.787,0.905,0.962,0.88,1.15
CS(=O)(=O)c1ccc(C(=O)C2C(=O)CCCC2=O)c([N+](=O)[O-])c1 [Mesotrione],1.7,1.82,0.968,1.14,1.16
COc1cccc(NCC(F)Cn2c3ccc(Br)cc3c3cc(Br)ccc32)c1 (configuration not stated),0.859,1.11,1.28,0.896,1.01
"Cc1cccc([N+](=O)[O-])c1C [1,2-Dimethyl-3-nitrobenzene]",,0.993,0.898,0.848,1.57
Cc1c(COC(=O)[C@H]2[C@@H](/C=C(\Cl)C(F)(F)F)C2(C)C)cccc1-c1ccccc1 [Bifenthrin],0.843,1.35,1.11,0.982,0.325
CON=C(C(=O)OC)c1ccccc1CON=C(C)c1cccc(C(F)(F)F)c1 [Trifloxystrobin],0.871,1.03,0.939,0.327,
C=C(C)[C@H]1Cc2c(ccc3c2O[C@@H]2COc4cc(OC)c(OC)cc4[C@@H]2C3=O)O1 [Rotenone],0.948,0.675,0.7,0.862,
Nc1c(Cl)cc([N+](=O)[O-])cc1Cl [Dicloran],1.85,1.64,0.962,1.29,0.345
CCNc1nc(NC(C)C)nc(SC)n1 [Ametryn],0.686,0.725,0.813,1.29,0.791
O=C(Oc1ccc(Br)cc1)N1CCN2CCC1CC2,,1.11,0.988,1.09,0.334
CC(C)(C)C(O)(CCc1ccc(Cl)cc1)Cn1cncn1 (configuration not stated) [Tebuconazole],,1.04,0.915,0.972,0.461
COC(=O)N(C(=O)N1CO[C@@]2(C(=O)OC)Cc3cc(Cl)ccc3C2=N1)c1ccc(OC(F)(F)F)cc1 [Indoxacarb],0.92,0.96,1.2,0.895,0.242
CC(C)=CC1C(C(=O)OCN2C(=O)C3=C(CCCC3)C2=O)C1(C)C (configuration not stated) [Tetramethrin],0.717,0.76,0.941,0.819,0.824
CN(C)C(=O)Nc1cccc(C(F)(F)F)c1 [Fluometuron],1.3,1.43,1.1,0.996,1.04
COc1ccc(C)cc1N [2-Methoxy-5-methylaniline],,1.14,1.31,1.26,1.29
CC(C)(C)C(O)/C(=C\c1ccc(Cl)cc1Cl)n1cncn1 (configuration not stated) [Diniconazole],1.09,1.05,0.977,0.744,
CCCN(CCOc1c(Cl)cc(Cl)cc1Cl)C(=O)n1ccnc1 [Prochloraz],1.14,1.15,0.904,1.05,0.247
CCOC(=O)COc1cc(-c2nn(C)c(OC(F)F)c2Cl)c(F)cc1Cl [Pyraflufen-ethyl],1.13,1.63,1.05,1.09,1.13
CO/N=C(/C1=NOCCO1)c1ccccc1Oc1ncnc(Oc2ccccc2Cl)c1F [Fluoxastrobin],1.16,1.27,0.946,0.315,1.23
OC(c1ccc(Cl)cc1)(c1ccc(Cl)cc1)C(Cl)(Cl)Cl [Dicofol],1.23,1.37,1.17,1.3,1.06
CN(C)C(=S)[S-].CN(C)C(=S)[S-].[Zn+2] [Ziram],,1,0.732,0.577,
